Bioassay records from PubChem.
sEH inh: inhibitors of human soluble epoxide hydrolase | AID 707 | P34913 | recombinant human sEH enzymatic activity assay | 0.34% of 91,000 active | inhibition, % at 2 µM; in the data active = inhibition above about 80%
CYP2C19 inhib: inhibitors of human CYP2C19. CYP2C19 Supersomes, luciferin-H EGE luminescence, 30 min. 21% of 96,000 active. inhibition, % at 5 µM;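 active = CYP2C19 inhibition above a set limit at 5 µM in the primary screen, cut at about 50% in these data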;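 note: plate controls were negative control wells for no effect and 2.5 mM tranylcypromine positive control for full effect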
Target sequence (P33261 whole entry, looked up): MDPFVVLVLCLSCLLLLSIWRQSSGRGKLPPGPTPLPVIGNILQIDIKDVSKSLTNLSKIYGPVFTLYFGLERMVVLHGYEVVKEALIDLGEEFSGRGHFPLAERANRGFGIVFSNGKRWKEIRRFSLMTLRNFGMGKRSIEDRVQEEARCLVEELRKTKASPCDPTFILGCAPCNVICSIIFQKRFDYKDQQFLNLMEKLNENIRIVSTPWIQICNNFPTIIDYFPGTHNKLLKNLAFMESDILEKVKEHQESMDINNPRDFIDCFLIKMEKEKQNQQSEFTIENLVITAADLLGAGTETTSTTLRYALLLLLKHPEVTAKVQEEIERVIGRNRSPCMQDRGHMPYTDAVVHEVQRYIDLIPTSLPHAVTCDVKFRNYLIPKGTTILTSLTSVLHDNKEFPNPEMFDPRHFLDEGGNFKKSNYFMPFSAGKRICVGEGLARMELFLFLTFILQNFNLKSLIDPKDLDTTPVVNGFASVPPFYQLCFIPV
sEH act: activators of human soluble epoxide hydrolase | purified human sEH enzymatic activity, activator screen | activation, % at 2 µM | P34913 | 0.04% of 91,000 active; in the data active = activation above about 37%
CYP2C19 activ: activators of human cytochrome P450 2C19. activation factor at 5 µM. 96,000 tested, under 10 active. recombinant CYP2C19, luciferin-H EGE luminescence; active compounds read high; 0 = fully inhibited enzyme, 1 = untreated enzyme;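 active = activation factor of at least 2 at 5 µM in the primary screen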;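 note: 0 = wells with 2.5 mM tranylcypromine and 1 = vehicle-only wells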
CYP2C9 activ: activators of human CYP2C9; P11712; recombinant CYP2C9, luciferin-H conversion, luminescence; active compounds read high; factor 1 = untreated enzyme, 0 = blocked; activation factor at 5 µM; 1.4% of 96,000 active;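 active = activation factor of 2 or more for CYP2C9 at a 5 µM dose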;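 note: 0 = sulfaphenazole-blocked wells and 1 = vehicle-only wells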
CYP2C9 inhib: blocks human cytochrome P450 2C9; CYP2C9 Supersomes, luciferin-H conversion, luminescence; P11712; inhibition, % at 5 µM; 20% of 96,000 active; AID 777;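 active = blocking of liver enzyme CYP2C9 beyond about 50% at 5 µM, limit read from the data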
* hit, by the source's call. A selection: hits, their analogues and other compounds. The true share with any hit is near 27%.

Screening COc1ccc(N2CCN(CCNC(=O)c3ccc(NC(=O)C4CCCO4)cc3)CC2)cc1 (centres undefined) returned CYP2C19 inhib 0, CYP2C19 activ 1, CYP2C9 activ 1.1 and CYP2C9 inhib -10.
`CCCCSCCCNC(=O)CS(=O)Cc1nc(-c2cccc(C)c2)oc1C` (centres undefined) gave sEH inh 13, CYP2C19 inhib 85*, sEH act -10, CYP2C19 activ 0.2, CYP2C9 activ 0.2 and CYP2C9 inhib 78*.
Screening O=C(NCC(=O)N(Cc1cccs1)C(C(=O)NC1CCCC1)c1ccco1)c1cccs1 (centres undefined) returned CYP2C19 inhib 87*, CYP2C19 activ 0.1, CYP2C9 activ 0.1 and CYP2C9 inhib 89*.
Cc1c(Cl)cccc1NC(=O)CN1C(=O)CSc2ncccc21 was read as CYP2C19 inhib 64*, CYP2C19 activ 0.4, CYP2C9 activ 3.6* and CYP2C9 inhib -256.
Screening CC(C)OC(=O)c1c(N)sc2c1CCCC2 returned sEH inh 0 and sEH act 4.
`O=C(COC(=O)c1ccccc1C(=O)N1CCN(c2ccccc2)CC1)Nc1ccc(F)cc1` gave sEH inh 6, CYP2C19 inhib 72*, sEH act -5, CYP2C19 activ 0.3, CYP2C9 activ 0.1 and CYP2C9 inhib 91*.
Screening Cc1ccc2cc(C(c3nnnn3C3CCCC3)N(Cc3ccccc3)Cc3ccco3)c(=O)[nH]c2c1 (centres undefined) returned CYP2C19 inhib 24, CYP2C19 activ 0.8, CYP2C9 activ 0.7 and CYP2C9 inhib 35.
CCOC(=O)N1CCC(NC(=O)c2cc3c(C)nc4ccccc4c3o2)CC1 was read as sEH inh -16, CYP2C19 inhib 40, sEH act 13, CYP2C19 activ 0.6, CYP2C9 activ 0.4 and CYP2C9 inhib 61*.
`CCC(=O)N1N=C(c2ccc(NS(C)(=O)=O)cc2)CC1c1ccc(C)cc1` (centres undefined) gave sEH inh 6, CYP2C19 inhib 29, sEH act -6, CYP2C19 activ 0.7, CYP2C9 activ 0.6 and CYP2C9 inhib 42.
COC(=O)c1ccsc1NC(=O)CN1CCN(c2ccc(F)cc2)CC1 was read as sEH inh 15, CYP2C19 inhib 91*, sEH act -12, CYP2C19 activ 0.1, CYP2C9 activ 0.1 and CYP2C9 inhib 91*.
For OCCCc1nc2ccccc2n1CCOc1ccccc1 the results were sEH inh -1, CYP2C19 inhib 84*, sEH act 2, CYP2C19 activ 0.2, CYP2C9 activ 0.6 and CYP2C9 inhib 42.
For CN1c2ccccc2C(C)(C)[C@]12C=Cc1cc(O)ccc1O2 the results were sEH inh -2, CYP2C19 inhib 97*, sEH act 2, CYP2C19 activ 0, CYP2C9 activ 0.1 and CYP2C9 inhib 95*.
`O=[N+]([O-])c1cnccc1Nc1ccccc1` gave sEH inh 6, CYP2C19 inhib 98*, sEH act -4, CYP2C19 activ 0, CYP2C9 activ 0.1 and CYP2C9 inhib 92*.
Screening CC(=O)N1CCC(C(=O)Nc2ccccc2)(N(Cc2ccccc2)C(=O)c2cccnc2)CC1 returned CYP2C19 inhib 1, CYP2C19 activ 1, CYP2C9 activ 1 and CYP2C9 inhib -3.
CCN(CC)S(=O)(=O)c1cccc(-c2nnc(-c3ccc(C)cc3)o2)c1 was read as sEH inh -1, CYP2C19 inhib 16, sEH act 3, CYP2C19 activ 0.8, CYP2C9 activ 0.8 and CYP2C9 inhib 16.
For OC(COc1ccc2c(c1)CCC2)CN1CCN(c2ccccc2F)CC1 (centres undefined) the results were sEH inh -2, CYP2C19 inhib 51*, sEH act 0, CYP2C19 activ 0.5, CYP2C9 activ 1 and CYP2C9 inhib -2.
Cn1ccnc1SCC(=O)NC12CC3CC(CC(C3)C1)C2 was read as sEH inh 1, CYP2C19 inhib 92*, sEH act -2, CYP2C19 activ 0.1, CYP2C9 activ 0.9 and CYP2C9 inhib 5.
`CCOC(=O)c1cc(CN2CCOCC2)oc1-c1ccccc1` gave sEH inh 8, CYP2C19 inhib 26, sEH act -6, CYP2C19 activ 0.7, CYP2C9 activ 0.8 and CYP2C9 inhib 22.
Screening O=C(CCc1ccc(S(=O)(=O)N2CCOCC2)cc1)Nc1nc(COc2ccccc2)cs1 returned sEH inh 11, CYP2C19 inhib 0, sEH act -9, CYP2C19 activ 1, CYP2C9 activ 0.2 and CYP2C9 inhib 85*.
CCOc1ccc(NC(=O)CSc2nnc(-c3ccccn3)n2C)cc1 was read as sEH inh 6, CYP2C19 inhib -10, sEH act -5, CYP2C19 activ 1.1, CYP2C9 activ 0.9 and CYP2C9 inhib 8.
Screening Cc1nc(SCC(=O)Nc2ccccc2)c2oc3ccccc3c2n1 returned sEH inh -2, CYP2C19 inhib 51*, sEH act 0, CYP2C19 activ 0.5, CYP2C9 activ 0.2 and CYP2C9 inhib 80*.
`O=C(C/C=N/OCc1ccc(F)cc1Cl)c1cnc(-c2ccccc2)s1` gave sEH inh 10, CYP2C19 inhib 53*, sEH act -10, CYP2C19 activ 0.5, CYP2C9 activ 0.5 and CYP2C9 inhib 45.
For Cc1cc(Nc2ccc(F)c(Cl)c2)n2ncnc2n1 the results were CYP2C19 inhib -27, CYP2C19 activ 1.3, CYP2C9 activ 1.1 and CYP2C9 inhib -6.
For N#Cc1c(NC(=O)CSc2ncn(-c3ccccc3)n2)sc2c1CCCC2 the results were sEH inh 1, CYP2C19 inhib 81*, sEH act 2, CYP2C19 activ 0.2, CYP2C9 activ 0.1 and CYP2C9 inhib 90*.
For CS(=O)(=O)N(CC(=O)Nc1c(F)cccc1F)c1cccc([N+](=O)[O-])c1 the results were sEH inh -4, CYP2C19 inhib 21, sEH act 2, CYP2C19 activ 0.8, CYP2C9 activ 0.8 and CYP2C9 inhib 17.
For CCC(C)(C(=O)NC1CCCCC1)N(C(=O)C1CCC(=O)N1)c1ccccc1 (centres undefined) the results were sEH inh -6, CYP2C19 inhib -2, sEH act 4, CYP2C19 activ 1, CYP2C9 activ 1 and CYP2C9 inhib -1.
Screening CC(C)(C)N1CC(c2nc3ccccc3n2Cc2ccc(Cl)cc2)CC1=O (centres undefined) returned sEH inh 7, CYP2C19 inhib 72*, sEH act -7, CYP2C19 activ 0.3, CYP2C9 activ 0.1 and CYP2C9 inhib 93*.
Screening COc1ccc(C(=O)Oc2ccc3oc(=O)sc3c2)cc1 returned sEH inh 39, CYP2C19 inhib -5, sEH act -40, CYP2C19 activ 1.1, CYP2C9 activ 1 and CYP2C9 inhib 4.
